Source: PubChem BioAssay (Tox21)
Results filed as inconclusive are left out. A call without a number means that no potency is given here. Activity calls are given as the source filed them. Unless noted, calls follow the shape of the dose curve; as a rule, active = well fitted curve in the direction sought with a large enough effect in the repeat runs; inconclusive = weak or mixed curves; inactive = flat fitted curve, though single readings scatter.

Assay: qHTS assay for small molecule disruptors of the mitochondrial membrane potential - cell viability (AID 720634; calls by dose curve;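 also: human HepG2 liver cancer cells; nearly all actives have a fitted effect of over 20% in size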)
Settings: HepG2 viability, ATP luminescence (CellTiter-Glo), 1 h; series mostly up to 83.2 µM
How it was run: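 Human hepatoma HepG2 cells were treated for 1 hr with test chemicals, then given m-MPI dye and CellTiter-Glo. Cell viability reflects luminescence proportional to cellular ATP.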

Row | SMILES | Potency
1 | COC(=O)NC(=S)Nc1ccccc1NC(=S)NC(=O)OC | inactive
2 | CCCCCOC(=O)c1ccccc1C(=O)OCCCCC | inactive
3 | CC(C)OC(=O)Nc1ccccc1 | inactive
4 | C#CC(C)(C)NC(=O)c1cc(Cl)cc(Cl)c1 | inactive
5 | CC(C)C1(C)N=C(c2nc3ccccc3cc2C(=O)O)NC1=O (centres undefined) | inactive
6 | Clc1ccc(Cl)cc1 | inactive
7 | C=C(C)CCl | inactive
8 | CC(C)(Cl)Cl | inactive
9 | O=S(=O)(c1ccc(O)cc1)c1ccc(O)cc1 | inactive
10 | Oc1ccccc1Cl | inactive
11 | O=NN1CCCCCCC1 | inactive
12 | Cc1cc(-c2cc(C)c(N)c(C)c2)cc(C)c1N | inactive
13 | CN(C)N=O | inactive
14 | CCCC1COC(Cn2cncn2)(c2ccc(Cl)cc2Cl)O1 (centres undefined) | inactive
15 | BrCCBr | inactive
16 | Nc1ccc(Cc2ccc(N)cc2)cc1 | inactive
17 | CCCCCCCCCCCC#N | inactive
18 | COP(N)(=O)SC (centres undefined) | inactive
19 | CCC12COCN1COC2 | inactive

Row | SMILES | Potency
20 | O=[N+]([O-])c1ccc([As](=O)(O)O)cc1 | inactive
21 | CC(C)(C)C(O)(CCc1ccc(Cl)cc1)Cn1cncn1 (centres undefined) | inactive
22 | O=C(O)c1ccccn1 | inactive
23 | Cn1cc(-c2ccccc2)c(=O)c(-c2cccc(C(F)(F)F)c2)c1 | inactive
24 | CC(NC(C)(C)C)C(=O)c1cccc(Cl)c1 (centres undefined) | inactive
25 | CN=C=S | inactive
26 | CCN(CC)c1ccccc1 | inactive
27 | c1cc2c3c(cccc3c1)CC2 | inactive
28 | CCC[N+](=O)[O-] | inactive
29 | CCOP(=S)(OCC)SCCSCC | inactive
30 | CCN(CC)CCO | inactive
31 | CCCN(CCC)N=O | inactive
32 | c1ccc(OP(Oc2ccccc2)Oc2ccccc2)cc1 | inactive
33 | c1ccc(-c2ccccc2)cc1 | inactive
34 | Nc1ccccc1C(=O)O | inactive
35 | CCOP(OCC)OCC | inactive
36 | ClCc1cccnc1 | inactive
37 | NCC(O)c1ccc(O)cc1 (centres undefined) | inactive

Assay: qHTS assay to test for compound auto fluorescence at 590 nm (red) in HepG2 cells (AID 720674)
Settings: HepG2 autofluorescence, red 540/590 nm, 1 h; series mostly up to 91.3 µM
How it was run: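 Seeding: 2,000 HepG2 cells/well, MEM/10% FBS, overnight 37 C. Dosing: compound vs DMSO. Incubation: 1 hr, 37 C, 5% CO2. Read: fluorescence 540 ex/590 em, Rose Bengal sodium as red reference.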

Row | SMILES | outcome
38 | COC(=O)NC(=S)Nc1ccccc1NC(=S)NC(=O)OC | inactive
39 | CCCCCOC(=O)c1ccccc1C(=O)OCCCCC | inactive
40 | CC(C)OC(=O)Nc1ccccc1 | inactive
41 | C#CC(C)(C)NC(=O)c1cc(Cl)cc(Cl)c1 | inactive
42 | CC(C)C1(C)N=C(c2nc3ccccc3cc2C(=O)O)NC1=O (centres undefined) | inactive
43 | Clc1ccc(Cl)cc1 | inactive
44 | C=C(C)CCl | inactive
45 | CC(C)(Cl)Cl | inactive
46 | O=S(=O)(c1ccc(O)cc1)c1ccc(O)cc1 | inactive
47 | Oc1ccccc1Cl | inactive
48 | O=NN1CCCCCCC1 | inactive
49 | Cc1cc(-c2cc(C)c(N)c(C)c2)cc(C)c1N | inactive
50 | CN(C)N=O | inactive
51 | CCCC1COC(Cn2cncn2)(c2ccc(Cl)cc2Cl)O1 (centres undefined) | inactive
52 | BrCCBr | inactive
53 | Nc1ccc(Cc2ccc(N)cc2)cc1 | inactive
54 | CCCCCCCCCCCC#N | inactive
55 | COP(N)(=O)SC (centres undefined) | inactive
56 | CCC12COCN1COC2 | inactive

Row | SMILES | outcome
57 | O=[N+]([O-])c1ccc([As](=O)(O)O)cc1 | inactive
58 | CC(C)(C)C(O)(CCc1ccc(Cl)cc1)Cn1cncn1 (centres undefined) | inactive
59 | O=C(O)c1ccccn1 | inactive
60 | Cn1cc(-c2ccccc2)c(=O)c(-c2cccc(C(F)(F)F)c2)c1 | inactive
61 | CC(NC(C)(C)C)C(=O)c1cccc(Cl)c1 (centres undefined) | inactive
62 | CN=C=S | inactive
63 | CCN(CC)c1ccccc1 | inactive
64 | c1cc2c3c(cccc3c1)CC2 | inactive
65 | CCC[N+](=O)[O-] | inactive
66 | CCOP(=S)(OCC)SCCSCC | inactive
67 | CCN(CC)CCO | inactive
68 | CCCN(CCC)N=O | inactive
69 | c1ccc(OP(Oc2ccccc2)Oc2ccccc2)cc1 | inactive
70 | c1ccc(-c2ccccc2)cc1 | inactive
71 | Nc1ccccc1C(=O)O | inactive
72 | CCOP(OCC)OCC | inactive
73 | ClCc1cccnc1 | inactive
74 | NCC(O)c1ccc(O)cc1 (centres undefined) | inactive
